Data reported in PubChem BioAssay (NCI).
Several values for one entry are separate records, joined by “and”; a condition that tells them apart may be missing. Identical values can stand only once. The panel holds about 79,000 compounds, 15% with a hit somewhere; the sample as a whole holds those more often. More than one record can exist for a structure, and the calls need not agree. Activity calls are given as the source filed them. No stated cut-off is given here; in the data, active means growth inhibition above about 70%; inactive means the rest.

Experiments:
[1] = NCI Yeast Anticancer Drug Screen. Data for the mec2-1 strain (AID 157); conditions: S. cerevisiae mec2-1 strain, stronger effect = higher value
How it was run: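 Readout is yeast growth inhibition, normalised to vehicle-treated controls, in the mec2-1 strain exposed to compound.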

[2] = NCI Yeast Anticancer Drug Screen. Data for the rad14 strain (AID 159);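 further: 0% = growth of vehicle-treated control cultures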; conditions: S. cerevisiae rad14 strain growth inhibition, stronger effect = higher value
How it was run: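 Here, inhibition of yeast growth was measured after compound exposure, using a strain with a genetic defect in DNA damage repair and vehicle-treated cultures as the reference.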

[3] = NCI Yeast Anticancer Drug Screen. Data for the sgs1 mgt1 strain (AID 161);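 further: 0% = growth of cultures given vehicle only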; conditions: S. cerevisiae sgs1 mgt1 strain, stronger effect = higher value
How it was run: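 This yeast growth screen uses a strain with defined DNA-repair lesions; compound-treated growth is compared with vehicle-treated growth.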

[4] = NCI Yeast Anticancer Drug Screen. Data for the CLN2oe strain (AID 163);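 further: 0% = growth of vehicle-only control cultures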; conditions: S. cerevisiae CLN2oe strain, stronger effect = higher value
How it was run: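 Values reflect how much compound exposure reduced yeast growth, referenced to vehicle-exposed cells. Assay organism is a strain with a defined genetic change affecting cell-cycle control.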

[5] = NCI Yeast Anticancer Drug Screen. Data for the cln2 rad14 strain (AID 165);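 further: 0% = growth equal to vehicle treated cultures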; conditions: S. cerevisiae cln2 rad14 strain, stronger effect = higher value
How it was run: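 Relative to vehicle controls, growth inhibition of compound-treated cln2 rad14 yeast was recorded.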

[6] = NCI Yeast Anticancer Drug Screen. Data for the bub3 strain (AID 167); conditions: S. cerevisiae bub3 mutant strain, stronger effect = higher value
How it was run: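 Whole-cell yeast assay. The mutant strain was incubated with compounds, and growth inhibition was determined by comparison with vehicle-treated cells.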

[7] = NCI Yeast Anticancer Drug Screen. Data for the wt2 strain (AID 169);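 further: 0% = growth of vehicle-treated yeast cultures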; conditions: S. cerevisiae wt2 strain growth inhibition, stronger effect = higher value
How it was run: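 Values express reduction in yeast growth under compound treatment, referenced to vehicle-treated cells.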

[8] = NCI Yeast Anticancer Drug Screen. Data for the mlh1 strain (AID 171);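 further: 0% = growth of vehicle-treated control cultures of the same strain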; conditions: S. cerevisiae mlh1 strain growth inhibition, stronger effect = higher value
How it was run: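 Steps: expose the defined-mutant yeast strain to compound; expose a parallel culture to vehicle; measure growth; express compound effect as inhibition relative to the vehicle culture.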

[9] = NCI Yeast Anticancer Drug Screen. Data for the sgs1 strain (AID 173);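 further: 0% = growth of vehicle-only control cultures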; conditions: S. cerevisiae sgs1 mutant, stronger effect = higher value
How it was run: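 Treat defined-mutant yeast with compound; measure growth; calculate inhibition relative to vehicle-treated cells.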

[10] = NCI Yeast Anticancer Drug Screen. Data for the mlh1 rad18 strain (AID 175); conditions: S. cerevisiae mlh1 rad18 strain growth inhibition, stronger effect = higher value
How it was run: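 Test agents were incubated with a yeast strain of defined genotype (DNA damage repair defect). Inhibition of growth was derived by comparison with vehicle-exposed cultures.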

[11] = NCI Yeast Anticancer Drug Screen. Data for the rad18 strain (AID 177); conditions: S. cerevisiae rad18 mutant growth inhibition, stronger effect = higher value
How it was run: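 A genetically defined yeast mutant impaired in DNA damage repair was treated with test compounds, then its growth was measured against cultures receiving vehicle alone.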

[12] = NCI Yeast Anticancer Drug Screen. Data for the rad52 strain (AID 147);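 further: 0% = growth of vehicle-treated control cultures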; conditions: S. cerevisiae rad52 mutant growth inhibition, stronger effect = higher value
How it was run: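 Screen used a yeast mutant impaired in DNA repair. After compound exposure, growth was measured. Values reflect inhibition compared with vehicle-treated cells.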

[13] = NCI Yeast Anticancer Drug Screen. Data for the wt1 strain (AID 149);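 further: 0% = growth of vehicle-treated wt1 cultures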; conditions: S. cerevisiae wt1 strain (SPY 50644) growth inhibition, stronger effect = higher value
How it was run: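 Measured: growth of wt1 yeast under compound versus vehicle treatment, reported as inhibition.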

[14] = NCI Yeast Anticancer Drug Screen. Data for the rad50EPP+ strain (AID 151);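 further: 0% = growth of vehicle-treated control cultures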; conditions: S. cerevisiae rad50 mutant strain, stronger effect = higher value
How it was run: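 Exposing the rad50EPP+ strain to each compound, growth was compared with vehicle-only cultures to give inhibition.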

[15] = NCI Yeast Anticancer Drug Screen. Data for the mgt1 strain (AID 153); conditions: S. cerevisiae mgt1 mutant growth inhibition, stronger effect = higher value
How it was run: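 Genetically defined yeast (mgt1) treated with compound; inhibition of growth expressed against vehicle-treated controls.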

[16] = NCI Yeast Anticancer Drug Screen. Data for the rad50 strain (AID 155);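 further: 0% = growth of vehicle-only cultures of the same strain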; conditions: S. cerevisiae rad50 strain growth inhibition, stronger effect = higher value
How it was run: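 Growth of the mutant yeast was measured after compound exposure and referenced to vehicle-treated cultures.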

[17] = at 5.0 µM (retest, dose inferred, filed as 0.5)
[18] = at 50.0 µM (retest, dose inferred, filed as 5.0)

Measured: growth inhibition

Cc1cc(N(CCOS(C)(=O)=O)CCOS(C)(=O)=O)ccc1C=Nc1ccc(-c2nc(Cc3ccccc3)sc2C)cc1
active: [1]; at 11.0 µM 72% | [1]; at 33.0 µM 93% | [1]; at 100.0 µM 98% | [2]; at 11.0 µM 80% | [2]; at 33.0 µM 96% | [2]; at 100.0 µM 96% | [3]; at 50.0 µM 85.5% and 85.9% | [4]; at 33.0 µM 91% | [4]; at 100.0 µM 97% | [6]; at 33.0 µM 89% | [6]; at 100.0 µM 98% | [7]; at 33.0 µM 92% | [7]; at 100.0 µM 98% | [8]; at 33.0 µM 92% | [8]; at 100.0 µM 97% | [9]; at 33.0 µM 94% | [9]; at 100.0 µM 98% | [10]; at 50.0 µM 77% | [11]; at 3.7 µM 73% | [11]; at 11.0 µM 90% | [11]; at 33.0 µM 94% | [11]; at 100.0 µM 98%
84.2% (active) and 37% (inactive): [6]; at 50.0 µM
78% (active) and -3% (inactive): [10]; [17]
97% (active) and 43% (inactive): [10]; [18]
inactive: [1]; [17] 40% and -3% | [1]; at 50.0 µM 49.3% | [2]; at 1.2 µM 3% | [2]; at 3.7 µM 38% | [3]; [17] 23% and 3% | [3]; [18] -12% and 43% | [4]; at 1.2 µM 23% | [4]; at 3.7 µM 0% | [4]; at 11.0 µM 57% | [5]; [17] 29% and 0% | [5]; [18] -12% and 35% | [6]; at 1.2 µM -32% | [6]; at 3.7 µM -38% | [6]; [17] 16% and -2% | [6]; at 11.0 µM 25% | [6]; [18] -14% and 55% | [7]; at 1.2 µM -12% | [7]; at 3.7 µM 10% | [7]; at 11.0 µM 48% | [8]; at 1.2 µM -32% | [8]; at 3.7 µM -15% | [8]; at 11.0 µM 46% | [9]; at 1.2 µM 3% | [9]; at 3.7 µM 15% | [9]; at 11.0 µM 66% | [11]; at 1.2 µM 41%
97% (active) and 46% (inactive): [1]; [18]
86.2% (active) and 27.1% (inactive): [5]; at 50.0 µM

COC(=O)C1(C)CCc2c(ccc3ccccc23)C1=O (stereo unspecified)
active: [6]; [18] 78% | [6]; at 50.0 µM 81% | [6]; at 100.0 µM 75% | [7]; at 100.0 µM 80%
inactive: [12]; at 1.2 µM -1% | [12]; at 3.7 µM 4% | [12]; at 11.0 µM 12% | [12]; at 33.0 µM 4% | [12]; at 100.0 µM 44% | [13]; at 1.2 µM 0% | [13]; at 3.7 µM -2% | [13]; at 11.0 µM -3% | [13]; at 33.0 µM -2% | [13]; at 100.0 µM -13% | [14]; at 1.2 µM -1% | [14]; at 3.7 µM 13% | [14]; at 11.0 µM 28% | [14]; at 33.0 µM 23% | [14]; at 100.0 µM 49% | [15]; at 1.2 µM -1% | [15]; at 3.7 µM 0% | [15]; at 11.0 µM -1% | [15]; at 33.0 µM -2% | [15]; at 100.0 µM 30% | [16]; at 1.2 µM -1% | [16]; at 3.7 µM 6% | [16]; [17] -13% | [16]; at 11.0 µM 13% | [16]; at 33.0 µM -87% | [16]; [18] 29% | [16]; at 50.0 µM 39.9% | [16]; at 100.0 µM 42% | [1]; at 1.2 µM 1% | [1]; at 3.7 µM -1% | [1]; [17] -14% | [1]; at 11.0 µM -2% | [1]; at 33.0 µM 0% | [1]; [18] -17% | [1]; at 50.0 µM 27.1% | [1]; at 100.0 µM 13% | [2]; at 1.2 µM -1% | [2]; at 3.7 µM 4% | [2]; at 11.0 µM 12% | [2]; at 33.0 µM 14% | [2]; at 100.0 µM 19% | [3]; [17] -5% | [3]; [18] 47% | [3]; at 50.0 µM 64.3% | [4]; at 1.2 µM -4% | [4]; at 3.7 µM 4% | [4]; at 11.0 µM 6% | [4]; at 33.0 µM 11% | [4]; at 100.0 µM 15% | [5]; [17] -10% | [5]; [18] 12% | [5]; at 50.0 µM 1.75% | [6]; at 1.2 µM 37% | [6]; at 3.7 µM 49% | [6]; [17] 40% | [6]; at 11.0 µM 57% | [6]; at 33.0 µM 65% | [7]; at 1.2 µM -5% | [7]; at 3.7 µM -2% | [7]; at 11.0 µM 9% | [7]; at 33.0 µM -5% | [8]; at 1.2 µM -2% | [8]; at 3.7 µM 2% | [8]; at 11.0 µM 7% | [8]; at 33.0 µM 5% | [8]; at 100.0 µM 32% | [9]; at 1.2 µM -14% | [9]; at 3.7 µM 3% | [9]; at 11.0 µM 16% | [9]; at 33.0 µM 34% | [9]; at 100.0 µM 67% | [10]; [17] -11% | [10]; [18] 57% | [10]; at 50.0 µM 26.5% | [11]; at 1.2 µM -5% | [11]; at 3.7 µM 6% | [11]; at 11.0 µM 10% | [11]; at 33.0 µM 7% | [11]; at 100.0 µM 53%
